“And” between values parts separate entries of the source, which are not always exact repeats. Equal values may be shown once. Records with an inconclusive call do not appear. A call without a number means that no potency is given here. A structure can be active in one record and inactive in another. The source made the active and inactive calls. Unless noted, the call rests on the fitted dose curve; in most records, active means well fitted curve in the direction sought with a large enough effect; inconclusive means small, poorly fitted or top-dose-only effect, or another doubt; inactive means no such curve, though single readings can be large; an effect the other way counts as inactive or inconclusive.
Experiments:
[1] = biological target: Cytochrome P450 2D6 (Homo sapiens) (UniProt P10635); assay: Cytochrome P450 family 2 subfamily D member 6 (CYP2D6) small molecule antagonists: luciferase biochemical (cell-free) qHTS assay (AID 1645840; active means well fitted curve in the direction sought with a large enough effect in the repeat runs; an effect the other way counts as inactive or inconclusive; further: nearly all actives have a fitted effect of over 55% in size; further: potency means the concentration at half of the fitted maximal effect)
In short: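 P450-Glo CYP2D6 system: proluciferin substrate converted by enzyme to luciferin, read by luminescence proportional to activity. Enzyme-substrate mix with compound 10 min at room temperature, then NADPH regeneration 1 h before detection reagent.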

[2] = biological target: Cytochrome P450 2C9 (Homo sapiens) (UniProt P11712); assay: Cytochrome P450 family 2 subfamily C member 9 (CYP2C9) small molecule antagonists: luciferase biochemical (cell-free) qHTS assay (AID 1645842; active means well fitted curve in the direction sought with a large enough effect in the repeat runs; an effect the other way counts as inactive or inconclusive; further: nearly all actives have a fitted effect of over 55% in size; further: potency means the concentration at half of the fitted maximal effect)
In short: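 P450-Glo CYP2C9 system: proluciferin substrate with enzyme in mix containing 0.4% BSA, 10 min at room temperature, then NADPH regeneration solution added and incubated 1 h at 37C. Detection reagent stopped reaction; luminescence read after 20 min as RLU.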

[3] = Primary qHTS for inhibitors of nuclear receptor binding SET domain protein 2 (NSD2) in an isogenic RCH-ACV NSD2 p.E1099K mutant (9B) (AID 1645876); further: nearly all actives have a fitted effect of over 70% in size; further: potency means the concentration at half of the fitted maximal effect
[4] = biological target: Papain (Carica papaya) (UniProt P00784); assay: Primary qHTS assay for inhibitors of the protease papain (AID 1645873);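 further: papain turnover of Z-FR-AMC read as the AMC fluorescence gain over 10 min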; further: potency means the concentration at half of the fitted maximal effect
[5] = Primary qHTS for inhibitors of nuclear receptor binding SET domain protein 2 (NSD2) in an RCH-ACV wild type WT cells (2C) (AID 1645877); further: nearly all actives have a fitted effect of over 70% in size; further: potency means the concentration at half of the fitted maximal effect
[6] = biological target: N-terminal Xaa-Pro-Lys N-methyltransferase 1 (Homo sapiens) (UniProt Q9BV86); assay: Confirmatory qHTS for Inhibitors of N-terminal methyltransferase 1 (NTMT1): MTaseGlo Assay (AID 1645874); conditions: NTMT1 enzyme, MTase-Glo SAH luminescence; further: potency means the concentration at half of the fitted maximal effect; nearly all actives have a fitted effect of over 65% in size
In short: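 SPKRIA peptide at 1 uM was methylated by 125 nM NTMT1 using 100 uM SAM over 30 min at room temperature, following a 15 min compound preincubation. Product SAH was detected luminescently.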

[7] = biological target: Rap guanine nucleotide exchange factor 3 (Homo sapiens) (UniProt O95398); assay: Confirmatory qHTS for antagonist of cAMP-regulated guanine nucleotide exchange factor 3 (EPAC1) (AID 1645880); further: potency means the concentration at half of the fitted maximal effect; nearly all actives have a fitted effect of over 55% in size
In short: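 Released BODIPY-GDP fluoresces less than Rap1-bound BODIPY-GDP; the signal is followed at 480/540 nm at 5-min intervals over 30 min, after 5 min at room temperature. Reactions contain 100 nM EPAC1, 250 nM RAP1B-BODIPY-GDP and 50 uM GDP; results are normalized to ATA and DMSO.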

[8] = biological target: Rap guanine nucleotide exchange factor 3 (Homo sapiens) (UniProt O95398); assay: Confirmatory qHTS for agonist of cAMP-regulated guanine nucleotide exchange factor 3 (EPAC1) (AID 1645881);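 further: EPAC1 catalysed release of BODIPY-GDP from Rap1B seen as fluorescence loss; nearly all actives have a fitted effect of over 75% in size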
[9] = biological target: Rap guanine nucleotide exchange factor 4 (Homo sapiens) (UniProt Q8WZA2); assay: Confirmatory qHTS for agonist of cAMP-regulated guanine nucleotide exchange factor 4 (EPAC2) (AID 1645884);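 further: nucleotide exchange releases bodipy-GDP from Rap1 and this lowers its fluorescence; nearly all actives have a fitted effect of over 65% in size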
[10] = biological target: Catechol O-methyltransferase (Homo sapiens) (UniProt P21964); assay: Confirmatory Screen for Target Class Profiling of Small Molecule Inhibitors of Methyltransferases (AID 1745852; calls by dose curve; further: potency means the concentration at half of the fitted maximal effect); conditions: MTase-Glo luminescence, SAH detection, recombinant enzyme; measured here: COMT max response; stronger effect = lower value
[11] = biological target: Guanidinoacetate N-methyltransferase (Homo sapiens) (UniProt Q14353); assay: as above; conditions: MTase-Glo luminescence, SAH detection, recombinant enzyme; for activity change, negative = inhibition: at 57.3 µM (top of the series)
[12] = biological target: Nicotinamide N-methyltransferase (Homo sapiens) (UniProt P40261); assay: as above; conditions: MTase-Glo luminescence, SAH detection, recombinant enzyme; measured here: NNMT max response; stronger effect = lower value
[13] = biological target: Phenylethanolamine N-methyltransferase (Homo sapiens) (UniProt P11086); assay: as above; conditions: MTase-Glo luminescence, SAH detection, recombinant enzyme; measured here: PNMT max response; stronger effect = lower value
[14] = A High-Content qHTS Against Drug Library for the Identification of Small Molecules that Inhibit DYT1 Early Onset Primary Dystonia-Associated Cell Pathology (AID 1645839; calls by dose curve)
In short: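 High-content imaging quantified EGFP-TorsinA mislocalization in HEK293-derived cells inducibly expressing DYT1 mutant torsinA, after 48 h exposure to compound given together with tetracycline induction. Cell count served as a toxicity channel alongside %pathology.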

Catechol O-methyltransferase (Homo sapiens), sequence (P21964 whole entry, looked up): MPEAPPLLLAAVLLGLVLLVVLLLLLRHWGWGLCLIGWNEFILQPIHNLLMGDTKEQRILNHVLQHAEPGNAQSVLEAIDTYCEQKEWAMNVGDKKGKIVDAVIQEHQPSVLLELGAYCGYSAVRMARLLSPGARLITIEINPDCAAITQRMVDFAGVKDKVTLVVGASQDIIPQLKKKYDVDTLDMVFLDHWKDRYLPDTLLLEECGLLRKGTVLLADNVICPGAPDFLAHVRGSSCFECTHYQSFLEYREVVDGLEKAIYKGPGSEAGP
Phenylethanolamine N-methyltransferase (Homo sapiens), sequence (P11086 whole entry, looked up): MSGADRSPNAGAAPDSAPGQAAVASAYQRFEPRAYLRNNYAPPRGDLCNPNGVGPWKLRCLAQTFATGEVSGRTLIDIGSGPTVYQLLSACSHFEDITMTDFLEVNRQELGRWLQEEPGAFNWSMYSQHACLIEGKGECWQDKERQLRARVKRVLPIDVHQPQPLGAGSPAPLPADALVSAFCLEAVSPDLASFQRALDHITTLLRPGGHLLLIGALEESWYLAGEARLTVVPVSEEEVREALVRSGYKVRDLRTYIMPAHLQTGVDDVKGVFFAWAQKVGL
Nicotinamide N-methyltransferase (Homo sapiens), sequence (P40261 whole entry, looked up): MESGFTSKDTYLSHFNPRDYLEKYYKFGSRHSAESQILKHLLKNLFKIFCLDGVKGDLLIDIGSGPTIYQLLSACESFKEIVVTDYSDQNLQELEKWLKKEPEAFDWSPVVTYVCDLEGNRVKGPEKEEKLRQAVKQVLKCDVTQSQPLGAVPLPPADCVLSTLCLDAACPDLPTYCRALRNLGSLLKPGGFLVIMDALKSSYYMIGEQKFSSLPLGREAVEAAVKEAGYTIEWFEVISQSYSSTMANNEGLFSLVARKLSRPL
Cytochrome P450 2C9 (Homo sapiens), sequence (P11712 whole entry, looked up): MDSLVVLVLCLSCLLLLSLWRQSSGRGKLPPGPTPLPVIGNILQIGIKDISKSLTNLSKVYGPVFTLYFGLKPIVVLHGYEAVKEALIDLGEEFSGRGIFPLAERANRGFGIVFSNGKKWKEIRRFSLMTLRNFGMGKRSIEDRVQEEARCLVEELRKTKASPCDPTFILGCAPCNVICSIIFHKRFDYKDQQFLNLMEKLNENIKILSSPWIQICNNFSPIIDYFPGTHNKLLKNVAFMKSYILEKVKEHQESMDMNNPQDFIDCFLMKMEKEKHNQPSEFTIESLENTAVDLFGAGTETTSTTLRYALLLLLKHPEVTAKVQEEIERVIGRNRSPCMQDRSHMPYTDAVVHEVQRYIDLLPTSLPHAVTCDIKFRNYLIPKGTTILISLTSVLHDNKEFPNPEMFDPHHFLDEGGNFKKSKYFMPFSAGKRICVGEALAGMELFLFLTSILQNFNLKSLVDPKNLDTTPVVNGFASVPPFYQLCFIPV
Cytochrome P450 2D6 (Homo sapiens), sequence (P10635 whole entry, looked up): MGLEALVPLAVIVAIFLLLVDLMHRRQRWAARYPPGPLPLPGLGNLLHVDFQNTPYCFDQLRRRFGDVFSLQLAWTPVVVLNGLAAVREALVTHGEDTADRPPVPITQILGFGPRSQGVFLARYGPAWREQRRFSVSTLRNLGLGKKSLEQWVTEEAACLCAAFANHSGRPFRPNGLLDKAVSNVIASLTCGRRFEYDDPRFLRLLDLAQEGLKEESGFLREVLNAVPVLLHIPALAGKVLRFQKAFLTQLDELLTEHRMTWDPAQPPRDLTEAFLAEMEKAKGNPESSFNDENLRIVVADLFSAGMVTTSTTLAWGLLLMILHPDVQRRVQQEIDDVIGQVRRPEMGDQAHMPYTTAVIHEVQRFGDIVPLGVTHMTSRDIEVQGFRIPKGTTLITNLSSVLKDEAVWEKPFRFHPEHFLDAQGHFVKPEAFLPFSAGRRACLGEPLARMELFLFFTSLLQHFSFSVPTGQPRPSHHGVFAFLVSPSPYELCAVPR
Papain (Carica papaya), sequence (P00784 whole entry, looked up, the tested form may be a part): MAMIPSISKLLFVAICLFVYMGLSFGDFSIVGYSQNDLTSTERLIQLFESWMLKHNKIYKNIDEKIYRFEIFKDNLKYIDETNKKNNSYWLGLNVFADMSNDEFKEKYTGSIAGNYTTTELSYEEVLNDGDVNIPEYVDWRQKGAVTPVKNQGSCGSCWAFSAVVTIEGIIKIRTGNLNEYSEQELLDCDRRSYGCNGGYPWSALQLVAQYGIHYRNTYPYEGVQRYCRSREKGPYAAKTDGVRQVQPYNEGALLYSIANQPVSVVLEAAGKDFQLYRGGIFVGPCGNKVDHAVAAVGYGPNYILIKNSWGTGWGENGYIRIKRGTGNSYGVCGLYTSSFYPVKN
Rap guanine nucleotide exchange factor 3 (Homo sapiens), sequence (O95398 whole entry, looked up): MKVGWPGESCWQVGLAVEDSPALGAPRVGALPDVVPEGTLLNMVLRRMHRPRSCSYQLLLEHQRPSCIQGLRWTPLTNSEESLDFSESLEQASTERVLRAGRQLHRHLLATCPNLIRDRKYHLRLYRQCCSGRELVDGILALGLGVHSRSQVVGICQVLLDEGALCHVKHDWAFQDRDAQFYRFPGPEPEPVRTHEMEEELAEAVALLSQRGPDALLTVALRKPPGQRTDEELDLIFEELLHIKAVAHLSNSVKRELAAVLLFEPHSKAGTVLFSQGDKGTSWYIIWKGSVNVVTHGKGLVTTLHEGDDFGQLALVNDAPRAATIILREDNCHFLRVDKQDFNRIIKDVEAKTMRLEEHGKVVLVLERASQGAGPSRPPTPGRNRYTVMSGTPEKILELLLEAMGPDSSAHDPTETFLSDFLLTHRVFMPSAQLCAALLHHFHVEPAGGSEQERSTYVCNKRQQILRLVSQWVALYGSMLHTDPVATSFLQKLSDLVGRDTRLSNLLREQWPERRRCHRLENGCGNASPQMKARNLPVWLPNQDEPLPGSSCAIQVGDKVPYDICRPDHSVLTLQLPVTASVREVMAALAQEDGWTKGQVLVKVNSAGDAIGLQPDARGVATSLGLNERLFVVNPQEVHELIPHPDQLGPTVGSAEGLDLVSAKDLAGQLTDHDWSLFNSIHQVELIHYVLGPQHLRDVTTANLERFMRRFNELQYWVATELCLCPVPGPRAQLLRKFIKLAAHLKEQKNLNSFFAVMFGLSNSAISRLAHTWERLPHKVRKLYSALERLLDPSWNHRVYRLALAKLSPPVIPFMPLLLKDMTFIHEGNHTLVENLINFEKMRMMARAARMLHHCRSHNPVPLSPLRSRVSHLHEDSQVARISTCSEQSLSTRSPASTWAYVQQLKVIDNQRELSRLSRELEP
N-terminal Xaa-Pro-Lys N-methyltransferase 1 (Homo sapiens), sequence (Q9BV86 whole entry, looked up): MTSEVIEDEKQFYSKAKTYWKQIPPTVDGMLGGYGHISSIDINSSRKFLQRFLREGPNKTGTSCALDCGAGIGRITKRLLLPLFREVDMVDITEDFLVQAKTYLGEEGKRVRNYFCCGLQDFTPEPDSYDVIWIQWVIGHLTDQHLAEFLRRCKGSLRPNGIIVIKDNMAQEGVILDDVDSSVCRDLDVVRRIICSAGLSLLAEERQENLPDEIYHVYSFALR
Rap guanine nucleotide exchange factor 4 (Homo sapiens), sequence (Q8WZA2 whole entry, looked up): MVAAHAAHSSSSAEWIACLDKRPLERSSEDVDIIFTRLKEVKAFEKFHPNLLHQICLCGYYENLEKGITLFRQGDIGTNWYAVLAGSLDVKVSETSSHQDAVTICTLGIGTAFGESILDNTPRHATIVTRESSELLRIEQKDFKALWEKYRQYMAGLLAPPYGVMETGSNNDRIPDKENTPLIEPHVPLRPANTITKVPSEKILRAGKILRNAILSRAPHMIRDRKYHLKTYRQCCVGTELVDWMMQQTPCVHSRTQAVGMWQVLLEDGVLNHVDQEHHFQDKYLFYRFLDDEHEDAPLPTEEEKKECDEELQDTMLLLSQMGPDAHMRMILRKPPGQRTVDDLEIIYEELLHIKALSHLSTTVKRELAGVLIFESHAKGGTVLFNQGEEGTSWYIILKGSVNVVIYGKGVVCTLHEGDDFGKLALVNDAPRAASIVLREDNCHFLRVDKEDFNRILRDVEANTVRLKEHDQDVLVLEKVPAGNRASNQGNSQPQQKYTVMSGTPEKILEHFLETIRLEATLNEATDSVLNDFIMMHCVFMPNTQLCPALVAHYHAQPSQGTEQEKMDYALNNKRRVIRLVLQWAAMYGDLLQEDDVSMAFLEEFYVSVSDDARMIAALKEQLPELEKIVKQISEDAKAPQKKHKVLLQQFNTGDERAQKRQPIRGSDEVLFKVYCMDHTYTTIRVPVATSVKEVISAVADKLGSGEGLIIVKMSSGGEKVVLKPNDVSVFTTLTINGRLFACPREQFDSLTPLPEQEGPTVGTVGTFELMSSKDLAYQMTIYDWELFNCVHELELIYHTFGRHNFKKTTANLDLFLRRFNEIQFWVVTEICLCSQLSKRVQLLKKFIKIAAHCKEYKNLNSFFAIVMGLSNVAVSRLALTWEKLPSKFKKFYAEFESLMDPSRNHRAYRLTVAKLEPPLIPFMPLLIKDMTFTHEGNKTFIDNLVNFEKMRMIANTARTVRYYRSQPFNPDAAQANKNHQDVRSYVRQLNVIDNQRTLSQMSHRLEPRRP

Which results are given for `CC(=O)Oc1ccc(C2(c3ccc(OC(C)=O)cc3)C(=O)Nc3ccccc32)cc1`?
Potency [1]: inactive; Potency [2]: 5.49 µM (active); Potency [3]: inactive

Which results are given for `CNCCCC1c2ccccc2C=Cc2ccccc21`?
Potency [1]: 3.09 µM (active); Potency [2]: inactive; Potency [4]: inactive

With `O=C(O)CC(O)C(=O)O` (stereo not given) as the molecule, how does the Potency [1] read?
Its Potency is “inactive”.

What about the Potency [2] of the same molecule?
Its Potency is “inactive”.

And the Potency [3]?
The Potency was “inactive”.

What about the Potency [5] of the same molecule?
The Potency was “inactive”.

Which Potency [1] does the source give for `CCOC(=O)[C@H](CCc1ccccc1)N[C@@H](C)C(=O)N1C(=O)N(C)C[C@H]1C(=O)O` here?
Its Potency is “inactive”.

What about the Potency [2] of the same molecule?
The Potency was “inactive”.

What about the Potency [3] of the same molecule?
The Potency was “inactive”.

And the Potency [5]?
The Potency was “inactive”.

What does the source list for `CCN(CC)CCNC(=O)c1c(C)[nH]c(/C=C2\C(=O)Nc3ccc(F)cc32)c1C`?
Potency [2]: inactive; Potency [6]: 30.8 µM (active); Potency [3]: 3.76 µM (active) and 3.32 µM (active); Potency [5]: 2.99 µM (active) and 3.72 µM (active)

Which Potency [1] does the source give for `O=C(O)[C@H](O)c1ccccc1` here?
The Potency was “inactive”.

What about the Potency [2] of the same molecule?
The Potency was “inactive”.

And the Potency [3]?
The Potency was “inactive”.

And the Potency [5]?
Its Potency is “inactive”.

What does the source list for `CC(C)(O)c1ccccc1CC[C@@H](SCC1(CC(=O)O)CC1)c1cccc(/C=C/c2ccc3ccc(Cl)cc3n2)c1`?
Potency [1]: inactive; Potency [2]: inactive; Potency [3]: inactive; Potency [5]: inactive; Potency [7]: 25 µM (active); Potency [8]: inactive; Potency [9]: inactive; activity [10]: -3.13%; activity change, negative = inhibition [11]: -3.41%; activity [12]: -24.6%; activity [13]: -2.75%

Which results are given for `CCCCN(CCCC)CC(O)c1cc(Cl)cc2c1-c1ccc(Cl)cc1/C2=C/c1ccc(Cl)cc1` (stereo not given)?
Potency [1]: 0.347 µM (active); Potency [2]: 21.9 µM (active); Potency [4]: inactive; Potency [3]: 15 µM (active); Potency [5]: 13.3 µM (active)

For `CSc1ccc2c(c1)C(N1CCN(C)CC1)Cc1ccccc1S2` (stereo not given), which Potency [1] is on record?
The Potency was 0.55 µM (active).

What about the Potency [4] of the same molecule?
Its Potency is “inactive”.

And the Potency [3]?
The Potency was 23.7 µM (active).

What about the Potency [5] of the same molecule?
Its Potency is 15 µM (active).

For `CC(C)(C(=O)O)c1ccc(C(O)CCCN2CCC(C(O)(c3ccccc3)c3ccccc3)CC2)cc1` (stereo not given), which Potency [14] is on record?
The Potency was “inactive”.

And the Potency [4]?
The Potency was “inactive”.

What does the source list for `CCCCN(CCCC)CCCOC(=O)c1ccc(N)cc1`?
Potency [1]: 0.0309 µM (active); Potency [2]: inactive; Potency [3]: inactive; Potency [5]: inactive

What does the source list for `CC1(C)CO[C@@H](CC(=O)O)CN1`?
Potency [1]: inactive; Potency [2]: inactive; Potency [3]: inactive; Potency [5]: inactive

Which Potency [1] does the source give for `Cc1cc(C(C#N)c2ccc(Cl)cc2)c(Cl)cc1NC(=O)c1cc(I)cc(I)c1O` (stereo not given) here?
Its Potency is 11 µM (active).

What about the Potency [2] of the same molecule?
Its Potency is 21.9 µM (active).

And the activity [10]?
The activity was -21.3%.

What about the Potency [11] of the same molecule?
The Potency was 30.4 µM (active).

And the activity [12]?
Its activity is -81.7%.

What about the activity [13] of the same molecule?
The activity was -74.7%.

For `Cn1c(=O)c2c(ncn2CC2OCCO2)n(C)c1=O`, which Potency [1] is on record?
The Potency was “inactive”.

And the Potency [2]?
The Potency was “inactive”.

And the Potency [3]?
The Potency was “inactive”.

And the Potency [5]?
Its Potency is “inactive”.

What does the source list for `CC(O)CN(CCN(CC(C)O)CC(C)O)CC(C)O` (stereo not given)?
Potency [1]: inactive; Potency [2]: inactive; Potency [3]: inactive; Potency [5]: inactive

Which results are given for `CC(C)(C)[C@]1(O)CCN2C[C@H]3c4ccccc4CCc4cccc(c43)[C@@H]2C1`?
Potency [4]: inactive and 15.8 µM (active); activity [10]: -2.14%; activity change, negative = inhibition [11]: 6.2%; activity [12]: -19.3%; activity [13]: -4.4%

Which results are given for `CSc1ccc2c(c1)N(CCC1CCCCN1C)c1ccccc1S2` (stereo not given)?
Potency [2]: inactive; Potency [4]: inactive; Potency [3]: 5.96 µM (active); Potency [5]: 3.76 µM (active)

With `O=C1O[C@H]([C@@H](O)CO)C(O)=C1O` as the molecule, how does the Potency [1] read?
The Potency was “inactive”.

What about the Potency [2] of the same molecule?
Its Potency is “inactive”.

And the Potency [3]?
The Potency was “inactive”.

And the Potency [5]?
Its Potency is “inactive”.

Which Potency [1] does the source give for `NC1[C@H]2CN(c3nc4c(cc3F)c(=O)c(C(=O)O)cn4-c3ccc(F)cc3F)C[C@@H]12` (stereo not given in full) here?
Its Potency is “inactive”.

And the Potency [2]?
The Potency was “inactive”.

And the Potency [3]?
The Potency was 2.99 µM (active).

What about the Potency [5] of the same molecule?
The Potency was 5.31 µM (active).

Which Potency [14] does the source give for `CC1(C)S[C@@H]2[C@H](NC(=O)Cc3ccccc3)C(=O)N2[C@H]1C(=O)O` (tested in a mixture with another compound) here?
The Potency was “inactive”.

And the Potency [3]?
The Potency was “inactive”.

Source: PubChem BioAssay (NCATS)
